# This is a sample that favours compounds with a hit; in the whole collection about 3.8% have one here.
# GLS inhibitor: blocks human kidney-isoform glutaminase activity; O94925; GLS enzymatic activity, qHTS titration; Potency, µM (highest dose often 45.5 µM), most hits filed as inhibitors; 0.21% of 410,000 active
#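 hKGA in 45 mM KH2PO4 pH 8.2, 0.02% Tween-20 with pin-transferred compounds; 1 mM L-glutamine (stock) plus glutamate oxidase/HRP/Amplex Red coupling added. Fluorescence read initially and after 30 min at RT.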
# VDR inhibitor: inhibitors of human vitamin D receptor | 0.93% of 400,000 active | VDR-SRC2-3 peptide fluorescence polarization, 2 h | Potency, µM, actives largely listed as inhibitors
# Target sequence (P11473 whole entry, looked up): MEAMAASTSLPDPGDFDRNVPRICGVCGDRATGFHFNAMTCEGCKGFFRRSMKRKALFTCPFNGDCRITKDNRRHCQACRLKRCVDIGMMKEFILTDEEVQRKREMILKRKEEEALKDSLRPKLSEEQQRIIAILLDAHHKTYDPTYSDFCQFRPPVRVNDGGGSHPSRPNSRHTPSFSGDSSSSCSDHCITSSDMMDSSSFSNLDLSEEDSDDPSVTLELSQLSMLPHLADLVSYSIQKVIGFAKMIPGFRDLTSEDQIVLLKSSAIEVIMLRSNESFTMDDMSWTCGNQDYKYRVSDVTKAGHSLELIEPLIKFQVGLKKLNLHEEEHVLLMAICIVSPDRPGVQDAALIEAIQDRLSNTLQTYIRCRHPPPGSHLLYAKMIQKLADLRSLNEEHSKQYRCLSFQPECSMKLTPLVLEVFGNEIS
#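 VDR–SRC2-3 interaction, FP format. Cmpds 23 nl via pintool, brief spin, 2 h ambient incubation.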
# GCN5L2 inh: GCN5L2 (KAT2A) acetyltransferase inhibition; Q92830; GCN5L2 HAT assay, ThioGlo1 CoA-SH fluorescence; Potency, µM (doses to about 58.9 µM), hits mostly inhibitors; 0.21% of 390,000 active; AID 504327
#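 Compounds, pin-transferred from DMSO stocks, meet 20nM GCN5L2 for 15 min before the reaction begins with H3(1-25) peptide (75uM) and acetyl-CoA (70uM). Thiol-reactive ThioGlo1 reports CoA release over 20 min at room temperature.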
# rTrxR1 inhibitor: blocks rat thioredoxin reductase 1 | 1% of 390,000 active | AID 588453 | Potency, µM (doses to about 114 µM), most hits filed as inhibitors | O89049 | recombinant rTrxR1, NADPH fluorescence consumption, selenite substrate; note: nearly all actives have a fitted effect of over 65% in size
#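 Rat TrxR1 (90 nM in the dispensed reagent) was pre-reduced with 400 uM NADPH for 5 min at room temperature, then incubated with compound for 15 min. After 400 uM selenite was added, NADPH fluorescence (Ex 340/Em 450 nm) was followed for 8 min.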
# Sfp PPTase inh: inhibitors of Bacillus subtilis Sfp phosphopantetheinyl transferase; Biochemical Sfp PPTase activity, qHTS; Potency, µM, hits mostly inhibitors; 3.5% of 310,000 active; AID 1490;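 note: the enzyme is Sfp with the accession as filed and its product quenches rhodamine fluorescence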
#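 Sfp 15 nM + cpd, 15 min RT; start w/ rhodamine-CoA 5 uM, BHQ-2-YbbR 12.5 uM (final); 50 mM Hepes pH 7.6, 10 mM MgCl2, 0.01% NP-40, 0.01% BSA; read 525/598 nm at 0 and 30 min.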
# TrxR1 substrate: is turned over as a substrate by rat TrxR1. O89049. purified TrxR1 substrate turnover, NADPH consumption readout. Potency, µM (top dose mostly 114 µM). 0.01% of 390,000 active. AID 588456; note: nearly all actives have a fitted effect of over 50% in size
#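 Rat TrxR1, dispensed at 90 nM, was prereduced with 400 uM NADPH (final) for 5 min at ~22 deg C, then incubated with compound 15 min before 400 uM selenite. A first-read NADPH fluorescence drop versus no-compound background flagged substrates.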
# Numbers stand for hits; . = inactive; ? = inconclusive; / = no result given; ! = not confirmed by another sample; [ ] = dose if it differs, or a comment. Calls come from the whole dose curve; as a rule, active = well fitted curve in the direction sought with a large enough effect; inconclusive = small, poorly fitted or top-dose-only effect, or another doubt; inactive = no such curve, though single readings can be large; an effect the other way counts as inactive or inconclusive.
SMILES,GLS inhibitor,VDR inhibitor,GCN5L2 inh,rTrxR1 inhibitor,Sfp PPTase inh,TrxR1 substrate
O=S(=O)(O)c1ccc2c(N=Nc3ccc(S(=O)(=O)O)c4ccccc34)c(O)c(S(=O)(=O)O)cc2c1,.,.,.,70.8µM,.,.
C=C1C(=O)C23C(O)C1CCC2C12CCCC(C)(COC(C)=O)C1C(O)C3(O)OC2 (stereo not drawn),.,25µM,/,7.1µM,/,.
COc1ccc(/C=N/c2nc3ccccc3n2CCN2CCCCC2)cc1OC,.,.,.,.,.,.
O=C1CCCc2nc(N3CCc4ccccc43)ncc21,.,.,.,.,.,.
CC(C)(C)c1ccc(-c2nc(-c3ccncc3)no2)cc1,.,.,.,.,?,.
Cn1c(=O)c(=O)n(C)c2cc(S(=O)(=O)CCC(=O)Nc3ccc(F)cc3)ccc21,.,.,1.26µM!,.,.,.
NS(=O)(=O)c1ccc(O)c(NC(=O)c2ccc([N+](=O)[O-])o2)c1,?,?,?,.,11µM,.
CCOc1cc(C2CC(=O)NC3=C2C(=O)C(C(=O)OC)C(C)C3)cc(Br)c1O (stereo not drawn),.,.,.,.,50.1µM,.
Cc1nc([N+](=O)[O-])c(Br)n1CC(=O)c1ccc2ccccc2c1,.,.,.,11µM,.,.
CC(=O)NC1=NN(C(C)=O)C(C)(CC(=O)OC(C)(C)C)S1 (stereo not drawn),.,.,.,.,.,.
COc1ccc(N2C(=O)CC(NC34CC5CC(CC(C5)C3)C4)C2=O)c(OC)c1 (stereo not drawn),.,.,.,?,.,.
S=c1[nH]nc(-c2ccco2)n1/N=C/C=C/c1ccccc1,.,.,.,.,.,.
O=C1C(O)=C(O)C(=O)c2ccccc21,.,8.91µM,/,?,/,.
Cc1ccc(S(=O)(=O)NNc2ccccc2)cc1,.,?,28.2µM,.,31.6µM,.
O=C(NCC1CCCCC1)c1cc(S(=O)(=O)N2CCCCC2)ccc1Cl,.,.,.,.,/,.
O=C(/C=C/c1ccc[nH]1)c1ccccc1,.,79.4µM,.,.,56.2µM,.
CCc1ccc(C(=O)Nc2ccc3nc(C)ccc3c2)cc1,.,.,.,.,.,.
CCSc1nnc(NC(=O)Cn2cnc3ccccc3c2=O)s1,.,.,.,.,.,.
COc1ccccc1-c1ccc2ncnc(N(C)Cc3ccco3)c2c1,/,45µM,.,/,?,/
CC(=O)C1=C(C)NC(SCC(=O)c2ccc(-c3ccccc3)cc2)=C(C#N)C1c1cccnc1 (stereo not drawn),/,/,.,/,22µM,/
[O-]/C(=C(\C(=S)NCc1ccco1)[n+]1ccccc1)c1ccccc1Br,.,.,.,.,13µM,.
c1ccc(Nc2nc(N3CCCC3)nc(N3CCOCC3)n2)cc1,.,.,/,.,/,.
CC1=C(C(=O)N2CCCC(CCC(=O)NCc3ccc(F)c(F)c3)C2)OCCO1 (stereo not drawn),.,.,.,.,.,.
O=C(N/N=C/c1cccc2ccccc12)c1ccncc1,.,.,.,.,.,.
O=c1oc2c3c4c(cc2s1)CCCN4CCC3,.,79.4µM,.,.,17.8µM,.
SMILES,GLS inhibitor,VDR inhibitor,GCN5L2 inh,rTrxR1 inhibitor,Sfp PPTase inh,TrxR1 substrate
O=C(NCN1CCc2ccccc2C1)c1cnccn1,.,.,.,20µM,.,.
Cc1cccc(C(=O)NN2C(=O)C3C(c4ccccc4)C=CC(c4ccccc4)C3C2=O)c1 (stereo not drawn),.,.,.,.,.,.
O=C1C=Cc2cccc3ccc(O)c1c23,.,.,/,.[2.29 µM],/,.[2.29 µM]
O=c1[nH]c(/C=C\c2cccc(O)c2)nc(O)c1[N+](=O)[O-],.,.,.,.,.,.
Cc1ccc(S(=O)(=O)N2CCC(C(=O)Nc3nnc(-c4ccco4)s3)CC2)cc1,.,.,.,?,.,.[11.4 µM]
COC(=O)C1C(C(C)C)N(c2ccccc2)OC1(C)O (stereo not drawn),.,.,.,.,.,.
O=C(CCc1ccccc1)N(Cc1cccnc1)c1nc2c(F)cccc2s1,.,.,.,.,/,.
COc1ccc(C(=O)NN)cc1COc1ccc(Br)cc1,.,?,.,.,.,.
COc1ccc(C(=O)c2c(N)sc3c2CCN(C(=O)OC(C)(C)C)C3)cc1,.,.,.,.,79µM,.
CN(Cc1ccco1)c1ncnc2ccc(-c3ccccc3Cl)cc12,.,50µM!,.,.,?,.
C/C(N)=C(/C#N)C(=O)CSc1nc2ccccc2c(=O)n1Cc1ccc(F)cc1,.,.,.,.,71µM,.
O=S(=O)(NCc1cc(-c2ccccc2Cl)no1)c1ccc(Cl)cc1,?,18µM,.,.,.,.
O=C(Nc1ccc2ncccc2c1)c1ccccc1,.,?,.,.,.,.
Cc1oc(-c2ccccc2F)nc1CS(=O)CC(=O)NCc1cccs1 (stereo not drawn),.,.,.,?,.,.
COc1ccc(NC(=O)c2cc(-c3ccc(C)o3)nc3ccccc23)c(OC)c1,.,.,/,?,/,.
C/C=C\C(=O)Nc1cccc(C2=NOC3(C2)C[C@@H](C(N)=O)N(C(=O)c2ccccc2)C3)c1 (stereo partly drawn),.,.,.,.,.,.
Cc1ccc(-c2nn(-c3ccccc3)cc2CN(Cc2ccccc2)C(=O)c2ccco2)o1,/,?,.,?,17.8µM,.
COc1ccc(OC)c(-c2oc3ccccc3c(=O)c2O)c1,.,.,.,.,89µM,.
O=C(NN1C(=O)C2C3C=CC(O3)C2C1=O)c1cccc(O)c1 (stereo not drawn),.,.,.,?,45µM,.
Nc1c(C(=O)NCc2ccco2)c2nc3ccccc3nc2n1CCc1ccccc1F,.,.,.,?,56µM,.
O=C(COc1ccccc1)NCc1ccc2c(c1)CCN2C(=O)c1ccccc1,.,.,.,.,/,.
COc1ccc2[nH]c3c(=S)nc[nH]c3c2c1,.,.,?,.,50µM,.
CN1C(=O)CSC1=Nc1ccc(F)cc1,.,.,?,.,.,.
COc1cc(/C=C/C(=O)N2CCC=CC2=O)cc(OC)c1OC,.,?,.,.,.,.
O=C(O)CNC(=O)/C(=C/c1ccco1)NC(=O)/C=C/c1ccccc1,.,.,.,.,56.2µM,.
CCCCCc1cc(=O)oc2c(C(CCN(CC)CC)c3ccc(OC)cc3)c(OC)cc(OC)c12 (stereo not drawn),.,.,.,.,56.2µM,.
